High-throughput results: PubChem BioAssay, several laboratories
ATG4B inhibitor = blocks human ATG4B protease cleavage of LC3 substrate; Q9Y4P1; ATG4B cleavage of LC3-PLA2, NBD-HPC fluorescence, 1 h; inhibition, % at 8.33 µM; 0.51% of 340,000 active; AID 504462; in the data active = inhibition above about 40%
Target sequence (Q9Y4P1 whole entry, looked up): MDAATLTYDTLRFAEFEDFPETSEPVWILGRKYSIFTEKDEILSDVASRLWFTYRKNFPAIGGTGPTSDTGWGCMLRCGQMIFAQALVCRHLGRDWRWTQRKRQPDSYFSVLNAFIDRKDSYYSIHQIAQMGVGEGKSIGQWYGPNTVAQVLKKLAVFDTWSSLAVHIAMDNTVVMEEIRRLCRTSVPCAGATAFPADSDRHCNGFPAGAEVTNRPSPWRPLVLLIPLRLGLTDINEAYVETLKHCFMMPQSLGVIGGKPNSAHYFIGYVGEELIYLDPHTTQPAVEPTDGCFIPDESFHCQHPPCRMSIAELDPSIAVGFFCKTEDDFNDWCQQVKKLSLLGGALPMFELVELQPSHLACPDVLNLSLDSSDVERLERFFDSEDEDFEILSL
SKKanGAS inh = blocks kanamycin growth of S. pyogenes SKKanGAS strain; BacTiter-Glo, 6 h; inhibition, % at 7.5 µM; 1.3% of 300,000 active; AID 1662;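 active = mean replicate score, as percent of positive control median, at least 50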;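 note: strain carries kanamycin resistance gene driven by streptokinase promoter and grows in 40 µg/ml kanamycin; loss of luminescence reflects streptokinase promoter inhibition or plain growth inhibition; 0% = median of DMSO wells and 100% = positive control at its reference dose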
PfHsp90 yeast 2 = reduces growth (ATP signal) of yeast expressing P. falciparum Hsp90; S. cerevisiae expressing PfHsp90, BacTiter-Glo ATP, 48 h; yeast lacking PDR1 and PDR3 efflux regulators; inhibition, % at 9.4 µM; 0.32% of 310,000 active; AID 504621;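 active = every replicate shows inhibition above about 80%, whatever the replicate mean, limit read from the data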;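 note: 0% = DMSO neutral controls and 100% = 20 µM radicicol positive controls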
tim10-1 inh = growth inhibitors of tim10-1 mutant yeast; 2.2% of 330,000 active; AID 463190; S. cerevisiae tim10-1 ts strain growth, BacTiter-Glo, 24 h; inhibition, % at 20 µM;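 active = inhibition of at least 40%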;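 note: mutant grown at 25 °C; 0% = DMSO wells with yeast and 100% = wells holding no yeast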
tim23-1 inh = tim23-1 yeast growth inhibition; S. cerevisiae tim23-1 growth, BacTiter-Glo luminescence, 24 h; 1.3% of 330,000 active; inhibition, % at 20 µM; AID 463212;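 active = growth inhibition of the mutant yeast at or above 50%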;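 note: temperature-sensitive mutant grown at 25 °C; plate controls were DMSO-treated mutant yeast for no effect and medium wells lacking yeast for full effect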
TIM10 inh = growth inhibitors of TIM10 yeast strain; S. cerevisiae TIM10 strain growth, BacTiter-Glo luminescence, 24 h; inhibition, % at 10 µM; 1.4% of 330,000 active;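 active = inhibition of 40% or more at the single tested concentration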;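 note: wild-type TIM10 isogenic control strain grown at permissive 25 °C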
tim23-1 confirm = tim23-1 yeast growth inhibition, confirmed | S. cerevisiae tim23-1 growth, BacTiter-Glo luminescence, 24 h | shares compounds with tim23-1 inh | inhibition, % at 20 µM | 83% of 4,400 active;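 active = inhibition above about 39% in either of two replicate wells at 20 µM, limit read from the data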;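 note: temperature-sensitive tim23-1 mutant grown at 25 °C; 0% = DMSO wells with yeast and 100% = medium wells without yeast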
Active calls of the source: *. Shown are actives, neighbours in structure and some others; about 4.7% of the full set was active somewhere.

For CC(=O)c1ccc(NC(=O)COC(=O)C2CCN(S(=O)(=O)c3cccs3)CC2)cc1 the results were ATG4B inhibitor -9, PfHsp90 yeast 2 0, tim10-1 inh -3, tim23-1 inh 5 and TIM10 inh -3.
`C=CCN1c2ccc(Br)cc2C(=O)CS1(=O)=O` gave ATG4B inhibitor -2, tim10-1 inh 34, tim23-1 inh 58*, TIM10 inh 35 and tim23-1 confirm 54*.
Screening O=C(NC(=S)Nc1ccc(N2CCOCC2)c(Cl)c1)c1sc2ccccc2c1Cl returned ATG4B inhibitor 5, SKKanGAS inh 4, PfHsp90 yeast 2 -4, tim10-1 inh 5, tim23-1 inh 1 and TIM10 inh 7.
`C=CCNC(=O)c1n[nH]c2c1CC(C(C)(C)CC)CC2` (stereo unspecified) gave ATG4B inhibitor -17, PfHsp90 yeast 2 -2, tim10-1 inh 36, tim23-1 inh 53*, TIM10 inh 21 and tim23-1 confirm 56*.
CCCCOc1ccc(/C=N/NC(=S)Nc2cccc(C)c2C)cc1 was read as ATG4B inhibitor 8, SKKanGAS inh 7, PfHsp90 yeast 2 -14, tim10-1 inh 36, tim23-1 inh 1 and TIM10 inh 16.
`Cc1ccc(S(=O)(=O)CCC(=O)OCC(=O)NCCc2ccc(F)cc2)cc1` gave ATG4B inhibitor -5, SKKanGAS inh -7, PfHsp90 yeast 2 6, tim10-1 inh -11, tim23-1 inh 10 and TIM10 inh 7.
`O=C1OC(c2ccccc2)=NC12CC2c1ccc(Cl)cc1` (stereo unspecified) gave ATG4B inhibitor -12, SKKanGAS inh -4, PfHsp90 yeast 2 -12, tim10-1 inh -5, tim23-1 inh 56*, TIM10 inh 30 and tim23-1 confirm -69.
For O=C(COc1ccc2ccccc2c1Br)Nc1cccnc1 the results were ATG4B inhibitor -10, SKKanGAS inh -10, PfHsp90 yeast 2 -17, tim10-1 inh 30, tim23-1 inh 52*, TIM10 inh 21 and tim23-1 confirm 22.
CC1CCCc2sc3nc(NCc4ccco4)n4ncnc4c3c21 (stereo unspecified) was read as ATG4B inhibitor 3, PfHsp90 yeast 2 -13, tim10-1 inh 33, tim23-1 inh 50*, TIM10 inh 18 and tim23-1 confirm 49*.
`Cc1ccsc1/C=N/NC(=O)Cc1ccc(Cl)cc1` gave ATG4B inhibitor -4, SKKanGAS inh -10, PfHsp90 yeast 2 6, tim10-1 inh 1, tim23-1 inh 22 and TIM10 inh -1.
CCC(=O)N1CCc2cc(S(=O)(=O)CCC(=O)Nc3ccc(CC)cc3)ccc21 was read as ATG4B inhibitor -14, SKKanGAS inh -2, PfHsp90 yeast 2 -12, tim10-1 inh -2, tim23-1 inh -17 and TIM10 inh -21.
Cc1ccn2cc(C(=O)Nc3ccccc3N3CCOCC3)nc2c1 was read as ATG4B inhibitor -14, SKKanGAS inh -4, tim10-1 inh 20, tim23-1 inh 56*, TIM10 inh 33 and tim23-1 confirm 41*.
Screening COc1ccc(-c2csc3ncn(-c4ccc(C)cc4)c(=O)c23)cc1OC returned ATG4B inhibitor -3, SKKanGAS inh 0, PfHsp90 yeast 2 -10, tim10-1 inh 32, tim23-1 inh 36 and TIM10 inh 35.
`CCOc1ccc(Nc2ccc([N+](=O)[O-])c3nonc23)cc1` gave ATG4B inhibitor 4, SKKanGAS inh 4, PfHsp90 yeast 2 -1, tim10-1 inh 39, tim23-1 inh 67*, TIM10 inh 35 and tim23-1 confirm 61*.
For COc1ccc(CCNc2oc(-c3ccccc3OC)nc2C#N)cc1 the results were ATG4B inhibitor -8, SKKanGAS inh 1, PfHsp90 yeast 2 6, tim10-1 inh 21, tim23-1 inh 58*, TIM10 inh 34 and tim23-1 confirm 62*.
Screening CC12c3ccccc3C(c3ccccc31)C1C(=O)N(c3ccncc3)C(=O)C12 (stereo unspecified) returned ATG4B inhibitor -13, SKKanGAS inh 1, PfHsp90 yeast 2 -31, tim10-1 inh 22, tim23-1 inh 33 and TIM10 inh 12.
Screening S=c1[nH]nc(-c2ccccc2)n1/N=C/c1cccs1 returned ATG4B inhibitor -11, SKKanGAS inh 0, PfHsp90 yeast 2 -10, tim10-1 inh -20, tim23-1 inh 47 and TIM10 inh 32.
`OC[C@@H]1CC[C@@H](Cc2ccc(-c3ccccc3)cc2)O1` gave ATG4B inhibitor 0, PfHsp90 yeast 2 -4, tim10-1 inh 30, tim23-1 inh 53*, TIM10 inh 20 and tim23-1 confirm 32.
For COc1ccc(-c2n[nH]c(=S)n2-c2ccc(C)cc2C)cc1 the results were ATG4B inhibitor 3, SKKanGAS inh -3, PfHsp90 yeast 2 6, tim10-1 inh 39, tim23-1 inh 43 and TIM10 inh 31.
`N=c1c2c(-c3ccccc3)c(-c3ccccc3)n(Cc3ccco3)c2ncn1Cc1ccccc1` gave ATG4B inhibitor -11, SKKanGAS inh 36, PfHsp90 yeast 2 16, tim10-1 inh 30, tim23-1 inh 86*, TIM10 inh 31 and tim23-1 confirm 59*.
`Cc1ccc(OCCN2C(=O)C(=O)c3cc(C)ccc32)cc1` gave ATG4B inhibitor -9, SKKanGAS inh 6, PfHsp90 yeast 2 -9, tim10-1 inh 17, tim23-1 inh 57*, TIM10 inh 22 and tim23-1 confirm 53*.
`Cc1ccc(NC(=O)NCC2CC2(Cl)Cl)cc1` (stereo unspecified) gave ATG4B inhibitor -1, SKKanGAS inh 4, PfHsp90 yeast 2 43, tim10-1 inh -16, tim23-1 inh 4 and TIM10 inh -23.
Screening c1nc2n(n1)C1=C(CCCC1)C1(CCCCC1)N2 returned ATG4B inhibitor 0, SKKanGAS inh -1, PfHsp90 yeast 2 2, tim10-1 inh -14, tim23-1 inh -94 and TIM10 inh 22.
For COc1ccc(N(C(=O)CNC(=O)c2cccs2)C(C(=O)NC2CCCC2)c2cccnc2)cc1 (stereo unspecified) the results were ATG4B inhibitor -5, SKKanGAS inh -3, PfHsp90 yeast 2 -7, tim10-1 inh 7, tim23-1 inh 50*, TIM10 inh 12 and tim23-1 confirm 14.
For Clc1cccc(-c2cc3nc4c(c(NCc5ccco5)n3n2)CCCC4)c1 the results were ATG4B inhibitor 1, SKKanGAS inh 17, PfHsp90 yeast 2 19, tim10-1 inh 19, tim23-1 inh 52*, TIM10 inh 33 and tim23-1 confirm 59*.
